High-throughput results from PubChem.
HGIII-sPLA2 inh – Blocks human group III sPLA2 activity; Q9NZ20; QFRET BODIPY PC-A2 liposome hydrolysis, fluorescence; inhibition, % at 12.2 µM; actives 0.56% (n = 370,000);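 active means inhibition above mean plus 3 SD of compounds lying within the high and low control bounds, cut at about 19% in these data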
ADAM17 inh – inhibits human ADAM17; P78536; recombinant ADAM17, EDANS/DABCYL FRET peptide cleavage; inhibition, % at 6.95 µM; actives 0.83% (n = 370,000); AID 720648;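 active means inhibition above the mean of compounds lying between control limits plus 3 SD, set per campaign, cut at about 8.5% in these data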
ADAM10 inh – inhibits human ADAM10 | O14672 | recombinant ADAM10, EDANS/DABCYL FRET peptide cleavage, 3 h | inhibition, % at 7 µM | actives 0.62% (n = 370,000) | AID 720582;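 active means inhibition above a per-campaign cutoff equal to the mean of compounds falling between control-based bounds plus 3 SD, cut at about 20% in these data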
Target sequence (O14672 214-748 limits assumed): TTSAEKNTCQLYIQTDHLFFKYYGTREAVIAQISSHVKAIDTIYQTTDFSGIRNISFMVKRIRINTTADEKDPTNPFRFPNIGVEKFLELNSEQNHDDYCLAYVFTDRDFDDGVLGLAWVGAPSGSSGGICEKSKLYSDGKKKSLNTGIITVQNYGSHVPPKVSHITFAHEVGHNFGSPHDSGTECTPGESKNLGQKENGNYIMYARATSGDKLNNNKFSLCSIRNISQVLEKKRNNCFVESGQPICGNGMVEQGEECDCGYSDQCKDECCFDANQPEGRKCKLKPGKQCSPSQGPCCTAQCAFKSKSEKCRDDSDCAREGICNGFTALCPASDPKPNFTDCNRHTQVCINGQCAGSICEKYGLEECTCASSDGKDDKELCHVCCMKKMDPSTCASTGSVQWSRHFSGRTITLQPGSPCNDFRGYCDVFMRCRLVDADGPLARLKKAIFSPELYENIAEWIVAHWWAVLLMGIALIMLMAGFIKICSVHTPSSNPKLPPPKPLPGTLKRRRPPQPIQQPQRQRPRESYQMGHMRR
FAS TE block – FAS thioesterase (human) inhibition | actives 0.67% (n = 360,000) | inhibition, % at 15 µM | P49327 | recombinant FAS-TE, OMFH fluorogenic substrate, fluorescence endpoint;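 active means compounds whose normalised, plate-corrected inhibition of enzyme fluorescence in the single-dose primary screen is 50% or more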
NR3A LBD binder – modulators (binders) of human NR3A ligand-binding domain | NR3A LBD differential scanning fluorimetry, Tm shift; 0% = protein alone, 100% = glycine-bound protein | Tm shift relative to glycine control, % at 25 µM | actives 2.5% (n = 340,000) | AID 1259313;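 active means melting temperature shift of at least 10% of the positive control shift, at one fixed dose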
ADAM10 ctr – inhibits human ADAM10 in ADAM17 exosite counter-screen; AID 743256; recombinant ADAM10, EDANS/DABCYL FRET peptide cleavage, 3 h; inhibition, % at 6.95 µM; shares compounds with ADAM17 inh; actives 47% (n = 2,900);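 active means mean inhibition over the triplicate runs exceeds the activity threshold set in the earlier primary screen, cut at about 20% in these data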
ADAM17 confirm – confirmation of inhibitors of human ADAM17. AID 743257. shares compounds with ADAM17 inh. recombinant ADAM17, EDANS/DABCYL QFRET peptide cleavage. actives 65% (n = 2,900). inhibition, % at 6.95 µM;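 active means mean inhibition across replicates above the hit cutoff set in the primary screen, cut at about 8.5% in these data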
Large screens that a line does not name were inactive (follow-up assays come after a bar, where shown). This is a sample that favours compounds with a hit; in the whole collection about 4.3% have one here.

O=C(NCCc1ccccc1)OCc1cn(Cc2cccc(C(F)(F)F)c2)nn1	none (no result: FAS TE block, NR3A LBD binder)
Cc1ccc(NC(=O)C2CCC(=O)N2C(=O)OCc2ccccc2)cc1 (configuration not stated)	none
COc1cc(SC)ccc1C(=O)NCCOc1ccc(C)c(C)c1	ADAM17 inh 8.8, NR3A LBD binder 16 | ADAM10 ctr inactive | ADAM17 confirm 12
COc1ccc(OC2C(=O)N(CCc3ccc(OC)c(OC)c3)C2c2ccc3c(c2)OCO3)cc1 (configuration not stated)	none
C=CCN=C1NC(CCc2ccccc2)C(C(=O)OC)=C(C)N1Cc1ccccc1C(F)(F)F (configuration not stated)	none (no result: FAS TE block, NR3A LBD binder)
CN1Cc2nnn(Cc3ccccc3)c2-c2cc(N3CCCC3)ccc2S1(=O)=O	none (no result: FAS TE block, NR3A LBD binder)
O=[N+]([O-])c1cc(-n2cnnn2)ccc1N1CCC(Cc2ccccc2)CC1	ADAM17 inh 12, ADAM10 inh 26 | ADAM10 ctr inactive | ADAM17 confirm 9.2
C[C@H](O)[C@@H]1CN2CCc3ccc(N4CCOCC4)cc3[C@@H]2C[C@@H]1N(C)C(=O)c1ccco1	none (no result: FAS TE block, NR3A LBD binder)
Oc1ccccc1-c1nc(NCC2CCCO2)c2ccccc2n1 (configuration not stated)	none
Cc1ccc(COn2c(-c3ccc(Cl)cc3)nc3ccc([N+](=O)[O-])cc32)cc1	none
O=S(=O)(c1cccc(Cl)c1)N1CCN(S(=O)(=O)c2ccc3c(c2)OCCO3)CC1	ADAM17 inh 10 | ADAM10 ctr inactive | ADAM17 confirm inactive
CC(COc1ccc(CC#N)cc1)CN1CCC(C(O)(c2ccccc2)c2ccccc2)CC1 (configuration not stated)	none (no result: FAS TE block, NR3A LBD binder)
O=S(Cc1ccc(Br)cc1)Cc1nnc(SCc2ccc(Cl)cc2)n1-c1ccccc1 (configuration not stated)	ADAM17 inh 8.6 | ADAM10 ctr 27 | ADAM17 confirm 15
O=C(N[C@H](Cc1ccccc1)C(=O)NCc1ccccn1)[C@H]1O[C@@H](n2ccc(=O)[nH]c2=O)[C@H](O)[C@@H]1O	none (no result: FAS TE block, NR3A LBD binder)
O=C(NCCO)Nc1ccc(Cl)cc1	none
COc1ccc(C(=O)C2(C(=O)Nc3cc(C)cc(C)c3)CC(c3ccccc3C(F)(F)F)=NO2)cc1 (configuration not stated)	none (no result: FAS TE block, NR3A LBD binder)
COc1ccc(C(=O)N2CCCC(c3cc(C(=O)NCc4ccc(F)cc4)no3)C2)cc1 (configuration not stated)	ADAM17 inh 8.8 (no result: NR3A LBD binder) | ADAM10 ctr inactive | ADAM17 confirm inactive
COc1ccc(N2CCN(CCCNC(=O)COc3ccc(F)cc3)CC2)cc1	none (no result: FAS TE block, NR3A LBD binder)
Cc1cccc(NC(=O)C2(c3ccc([N+](=O)[O-])cc3)CCCC2)c1	ADAM17 inh 9.3 | ADAM10 ctr inactive | ADAM17 confirm inactive
COc1cccc(N2CCN(CC(=O)NCc3ccco3)CC2)c1	none (no result: FAS TE block, NR3A LBD binder)
Cc1ccc(OCCN2CCNCC2)c([N+](=O)[O-])c1	none
O=C(/C=C/c1cccs1)Nc1ccc(N2CCOCC2)c(S(=O)(=O)Nc2ccccc2Cl)c1	ADAM17 inh 11 | ADAM10 ctr inactive | ADAM17 confirm inactive
CC1=C(c2ccccc2)C(=O)C(C)(C)CC1=O	none (no result: FAS TE block, NR3A LBD binder)
CC(c1ccccc1)n1cc(C(=O)N2CCCC2)nn1 (configuration not stated)	none (no result: FAS TE block, NR3A LBD binder)
CCOc1cc(/C=C2\SC(=S)N(Nc3ccccc3)C2=O)ccc1O	ADAM17 inh 9.5 | ADAM10 ctr 31 | ADAM17 confirm 14
Cc1cnc(C(=O)OC(C)C(=O)Nc2ccc3c(c2)OCCO3)cn1 (configuration not stated)	ADAM17 inh 9.9 | ADAM10 ctr inactive | ADAM17 confirm 14
CCCCCCc1c(O)c2ccccc2[nH]c1=O	none
COC(=O)C1CN(Cc2ccc(F)cc2)CCS(=O)(=O)N1Cc1ccccc1 (configuration not stated)	none (no result: FAS TE block, NR3A LBD binder)
COC(=O)[C@]12C[C@H](CC(=O)N3CCN(C(=O)c4ccco4)CC3)C(=O)N(Cc3ccccc3)C1=C[C@H](C(C)(C)C)O[C@@H]2C	none (no result: FAS TE block, NR3A LBD binder)
CC(=O)Nc1cccc(NC(=O)c2cccc(S(=O)(=O)N3CCN(Cc4ccccc4)CC3)c2)c1	ADAM17 inh 20 | ADAM10 ctr inactive | ADAM17 confirm 12
Nc1cc(Cl)ccc1N1CCCCC1	none
O=C(CSc1ncn[nH]1)Nc1ccc2c(c1)CCC2	ADAM17 inh 8.8 | ADAM10 ctr inactive | ADAM17 confirm inactive
Cn1cccc1CC(=O)NN=C/C=C\c1ccco1	none (no result: FAS TE block, NR3A LBD binder)
CC1(O)N(Cc2ccccc2)C(=O)OC12CCCCC2 (configuration not stated)	ADAM17 inh 9.1 | ADAM10 ctr inactive | ADAM17 confirm 14
Cc1cccc(NC(=S)NNC(=O)c2ccco2)c1	none
Cc1c(C(=O)N2CC3(CC(c4cccc(NC(=O)CC(c5ccccc5)c5ccccc5)c4)=NO3)C[C@@H]2C(N)=O)cc([N+](=O)[O-])cc1[N+](=O)[O-] (some centres not stated)	ADAM17 inh 11 | ADAM10 ctr 34 | ADAM17 confirm 19
CCNC(=O)C/C(C)=N/NC(=O)C1CCCCC1	ADAM17 inh 8.9 | ADAM10 ctr inactive | ADAM17 confirm inactive
COc1cccc(-c2csc(N3CCN(C(=S)Nc4cccc(C)c4)CC3)n2)c1	none
CCCCC[C@H](C)N1C[C@H](COCc2ccccc2)Oc2cc(N3CCC[C@@H]3CO)ccc2S1(=O)=O	none (no result: NR3A LBD binder)
O=C(c1cn(Cc2ccccc2)nc1-c1ccc(Cl)cc1)N1CCN(c2ccccn2)CC1	ADAM17 inh 9.5 | ADAM10 ctr inactive | ADAM17 confirm inactive
CC(=O)N1CC(C)Sc2ccc(S(=O)(=O)NCCc3ccc(C)cc3)cc21 (configuration not stated)	ADAM17 inh 9.3 | ADAM10 ctr inactive | ADAM17 confirm inactive
CCOC(=O)[C@]12CCCC3=C1N(CCC3)C(=O)[C@@H](CC(=O)N1CCCCC1)C2	none (no result: FAS TE block, NR3A LBD binder)
Cc1nc2ccc(NC(=O)c3ccc([N+](=O)[O-])cc3[N+](=O)[O-])cc2s1	none
COc1ccc(C(=O)CSc2nnc(-c3cccc(Cl)c3)n2Cc2ccco2)cc1	none (no result: FAS TE block, NR3A LBD binder)
CCOc1ccc(NC(=S)NNc2ccnc3cc(Cl)ccc23)cc1	none
COc1cc(OC)cc(-c2n[nH]c(=S)n2-c2ccc3c(c2)OCO3)c1	none
Cc1ccc(C)c(NC(=O)CN(C)C(=O)c2ccc(COc3ccccc3)cc2)c1	ADAM17 inh 11 (no result: NR3A LBD binder) | ADAM10 ctr inactive | ADAM17 confirm inactive
O=C(N[C@H]1CC[C@@H]2SC[C@@H](C(=O)O)N2C1=O)OCC1c2ccccc2-c2ccccc21	none (no result: FAS TE block, NR3A LBD binder)
COc1ccc(C(C(=O)N(C)C2CCCC2)N(Cc2ccc(F)cc2)C(=O)c2csc3ccc(Cl)cc23)cc1OC (configuration not stated)	none (no result: FAS TE block, NR3A LBD binder)
Cc1ccc(NC(=O)N2CCC(c3nc4ccc(Cl)cc4[nH]3)CC2)cc1F	none (no result: FAS TE block, NR3A LBD binder)
